Reference: PubChem BioAssay AID1159580 (chemical genetic matrix, 2015)
Where “and” joins values, the source holds several entries; their conditions need not be identical. Identical values can stand only once. The campaign covered roughly 5,500 compounds. About 2,000 (36%) were called active. Roughly 18% stayed inconclusive and do not appear here. Rule as the data show it: active = normalized growth mostly below about 0.91 (no sharp cut-off); inconclusive = no clear call, values can overlap the other calls; inactive = mostly above about 0.92. Some of the results follow.

Assay: chemical genetic growth profiling, strain panel (AID 1159580);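 also: tested at 20 µM; growth read once vehicle control cultures reached saturation at 30 °C; 1 = growth at the plate median or of vehicle wells; lower values mean less growth of the strain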
Conditions: S. cerevisiae deletion strains, growth OD

Measured: normalized growth

O=C(O[C@@H]1Cc2c(O)cc(O)cc2O[C@@H]1c1ccc(O)c(O)c1)c1cc(O)c(O)c(O)c1
active: locus YBR023C, strain chs3, hits give low values 0.86 | locus YBR231C, strain swc5, hits give low values 0.817 | locus YDL035C, strain GPR1, hits give low values 0.853 | locus YDR069C, strain doa4, hits give low values 0.833 | locus YDR162C, strain NBP2, hits give low values 0.771 | locus YER015W, strain faa2, hits give low values 0.808 | locus YGL173C, strain kem1, hits give low values 0.848 | locus YHR027C, strain rpn1, hits give low values 0.699 | locus YHR142W, strain chs7, hits give low values 0.851 | locus YIL066C, strain RNR3, hits give low values 0.793 | locus YIL073C, strain SPO22, hits give low values 0.665 | locus YJL187C, strain SWE1 (second series), hits give low values 0.854
inactive: locus YAL021C, strain ccr4, hits give low values 0.925 | locus YAL026C, strain drs2, hits give low values 0.923 | locus YAL030W, strain snc1, hits give low values 1.01 | locus YBL061C, strain skt5, hits give low values 0.955 | locus YBR009C, strain hhf1, hits give low values 0.973 | locus YBR021W, strain FUR4, hits give low values 0.999 | locus YBR171W, strain sec66, hits give low values 1.04 | locus YBR229C, strain ROT2, hits give low values 0.987 | locus YBR279W, strain paf1, hits give low values 0.986 | locus YCL011C, strain gbp2, hits give low values 0.961 | locus YCL016C, strain dcc1, hits give low values 0.966 | locus YCL029C, strain bik1, hits give low values 0.975 | locus YCL061C, strain MRC1, hits give low values 0.986 | locus YCL069W, strain vba3, hits give low values 1 | locus YCR088W, strain abp1, hits give low values 1.03 | locus YDL005C, strain med2, hits give low values 1.04 | locus YDL040C, strain nat1, hits give low values 1.03 | locus YDL074C, strain BRE1, hits give low values 0.854 | locus YDL101C, strain DUN1, hits give low values 0.939 | locus YDL185W, strain tfp1, hits give low values 1.01 | locus YDL192W, strain arf1, hits give low values 0.993 | locus YDR001C, strain nth1, hits give low values 1.02 | locus YDR101C, strain arx1, hits give low values 1.01 | locus YDR137W, strain rgp1, hits give low values 0.975 | locus YDR150W, strain NUM1, hits give low values 0.961 | locus YDR159W, strain sac3, hits give low values 1.12 | locus YDR195W, strain ref2 1.1 | locus YDR297W, strain sur2, hits give low values 0.966 | locus YDR318W, strain mcm21, hits give low values 1.02 | locus YDR334W, strain swr1, hits give low values 0.935 | locus YDR335W, strain msn5, hits give low values 0.981 | locus YDR388W, hits give low values 1.01 | locus YDR392W, strain spt3, hits give low values 1.01 | locus YDR502C, strain sam2, hits give low values 1.02 | locus YEL003W, strain gim4, hits give low values 0.981 | locus YEL037C, strain rad23, hits give low values 0.984 | locus YEL061C, strain CIN8 (second series), hits give low values 1.03 | locus YEL061C, strain CIN8, hits give low values 0.947 | locus YER016W, strain bim1, hits give low values 1.03 | locus YER110C, hits give low values 1.03 | locus YER111C, strain swi4, hits give low values 0.986 | locus YER155C, strain BEM2 (second series), hits give low values 1.01 | locus YER155C, strain BEM2, hits give low values 1.04 | locus YER167W, strain BCK2, hits give low values 0.995 | locus YFR010W, strain ubp6, hits give low values 0.961 | locus YGL078C, strain dbp3, hits give low values 1.03 | locus YGL086W, strain mad1, hits give low values 0.954 | locus YGL167C, strain pmr1, hits give low values 1.02 | locus YGL227W, strain vid30, hits give low values 1.05 | locus YGL240W, strain doc1, hits give low values 1.04 | locus YGL248W, strain PDE1, hits give low values 0.941 | locus YGL253W, strain hxk2, hits give low values 0.979 | locus YGR135W, strain pre9, hits give low values 1.02 | locus YGR252W, strain gcn5, hits give low values 1.01 | locus YHR013C, strain ard1, hits give low values 0.852 | locus YHR030C, strain SLT2, hits give low values 0.965 and 0.994 | locus YHR079C, strain IRE1 (second series), hits give low values 1.02 | locus YHR079C, strain IRE1, hits give low values 0.996 | locus YHR094C, strain hxt1, hits give low values 1.03 | locus YHR129C, strain ARP1, hits give low values 0.931 | locus YHR200W, strain rpn10, hits give low values 1 | locus YIL125W, strain kgd1, hits give low values 1 | locus YIR030C, strain dcg1, hits give low values 1.04 | locus YJL092W, strain hpr5, hits give low values 1.04 | locus YJL095W, strain BCK1 (second series), hits give low values 0.997 | locus YJL095W, strain BCK1, hits give low values 0.898 and 0.984 | locus YJL115W, strain asf1, hits give low values 1.03 | locus YJL129C, strain trk1, hits give low values 1.06 | locus YJL134W, strain LCB3, hits give low values 0.98 | locus YJL154C, strain vps35, hits give low values 1.03 | locus YJL164C, strain tpk1, hits give low values 0.966 | locus YJL166W, strain qcr8, hits give low values 0.922 | locus YJL168C, strain set2, hits give low values 1.03 | locus YJL187C, strain SWE1, hits give low values 0.988
